The results in this text go back to PubChem BioAssay.

Calls of active or inactive are those of the source.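 The calls were made as follows, unless noted: active = inhibition of the reporter signal at or above 50%; inactive = inhibition below 50%.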

A short description of assay [1]: inhibitors of TNFa-induced NFkB p65 translocation, primary screen, imaging, HUVEC, MLSMR starter and 10KST1 sets (AID 438;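 active = inhibition above 20% together with a positive visual image hit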;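 also: compound added about 3h40 before a 20 min TNFalpha stimulation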;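 as to inhibition: signal is the nuclear over cytoplasmic p65 intensity ratio per well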). Conditions: HUVEC TNFa-induced p65 nuclear translocation; cell count: measured here: nuclei count (cytotoxicity indicator), at 2.08 µM; inhibition: at 2 µM, stronger effect = higher value, 0% TNFa-plus-vehicle, 100% no-TNFa wells.
Assay [2] in a line: reduction of polyQ htt aggregates in cells – imaging, exon1htt(103Q)mCFP cells, high-content imaging, primary screen (AID 483;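 active = visual image review flags a hit and inhibition of aggregation exceeds 20%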;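 also: compound exposure lasted 3 days before fixation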;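 as to nuclei count: percent of the per-plate median nuclei count of sample wells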). As to conditions: exon1htt(103Q)mCFP cell line, aggregate imaging, at 2 µM; inhibition of aggregation: stronger effect = higher value; nuclei count: measured here: cell count, toxicity.
Assay [3] in a line: endothelial E-selectin expression blockers – imaging, HUVEC, immunofluorescence, MLSMR starter and 10KST1 sets, primary screen (AID 487;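 active = visually confirmed hit in the image check and inhibition above 20%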;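 as to inhibition: signal is fraction of cell area covered by stained E-selectin grains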;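 as to nuclei count: 100% = median nuclei count of all wells on the same plate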). As to conditions: HUVEC TNFalpha-induced E-selectin immunofluorescence imaging, at 2 µM; inhibition: stronger effect = higher value; nuclei count: measured here: cell number, toxicity.
The target in assay [4] is Voltage-gated potassium channel subunit beta-2 (Rattus norvegicus) (UniProt P62483). Put plainly: inhibitors of rat Kvbeta2 reductase activity – biochemical, NADPH fluorescence, primary screen (AID 622;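 active = fluorescence slope higher than the sample average by over 3 SD, cut at about -0.22 in these data, passing the limit was not always enough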;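 also: slope of raw intensity against log time taken from 70 to 1610 s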). Conditions: recombinant KvBeta, 4-cyanobenzaldehyde reduction, at 10 µM, stronger effect = higher value.
The target is the same in assay [5]. Put plainly: enhancers of rat Kvbeta2 NADPH turnover – biochemical, NADPH fluorescence, primary screen (AID 623;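 active = NADPH fluorescence slope more negative than the mean of all samples by about 3 SD, 99.7% confidence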;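 also: fluorescence intensity change per second fitted from 20 to 320 s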). Conditions: Recombinant KvBeta, NADPH fluorescence decrease slope, 10 min; at 10 µM; stronger effect = lower value.
In assay [6] the target is Alpha-2C adrenergic receptor (Homo sapiens) (UniProt P18825). As to the kind of experiment: compounds altering alpha2C-coupled GIRK flux – cell-based, HEK293 alpha2C/GIRK1/2, thallium flux, primary screen (AID 624;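 active = fluorescence slope after compound addition differing from the mean of all screened samples at 99.7% confidence, in either direction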;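 also: slope of fluorescence ratio to pre-addition baseline per second over 15 to 24 s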). Conditions: thallium flux BTC fluorescence, at 10 µM, actives lie on both sides.
Assay [7] in a line: blockers of RIG-like receptor reporter activation – cell-based, Sendai virus stimulus, luciferase, 10K MLSCN set, TLR/RLR signaling modifier project, primary screen (AID 602276;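 active = inhibition at or above 50% at 10 µM; inactive = inhibition below 50%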;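 also: firefly luciferase from ISG56 promoter only with Renilla not read in this screen; 0% = Sendai virus plus DMSO and 100% = medium plus DMSO without virus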). Conditions: HEK293 RL24 IRF3 luciferase reporter, at 10 µM, stronger effect = higher value. Background: In a reporter assay the amount or activity of a reporter protein is the signal.
Assay [8] in a line: TLR3 IRF3 reporter activation blockers – cell-based, poly I:C stimulus, luciferase, 10K MLSCN set, primary screen (AID 602277). Conditions: HEK293-TLR3 RL24 IRF3 luciferase reporter, at 10 µM, stronger effect = higher value.

Chain of Voltage-gated potassium channel subunit beta-2 (Rattus norvegicus) (P62483 whole entry, looked up): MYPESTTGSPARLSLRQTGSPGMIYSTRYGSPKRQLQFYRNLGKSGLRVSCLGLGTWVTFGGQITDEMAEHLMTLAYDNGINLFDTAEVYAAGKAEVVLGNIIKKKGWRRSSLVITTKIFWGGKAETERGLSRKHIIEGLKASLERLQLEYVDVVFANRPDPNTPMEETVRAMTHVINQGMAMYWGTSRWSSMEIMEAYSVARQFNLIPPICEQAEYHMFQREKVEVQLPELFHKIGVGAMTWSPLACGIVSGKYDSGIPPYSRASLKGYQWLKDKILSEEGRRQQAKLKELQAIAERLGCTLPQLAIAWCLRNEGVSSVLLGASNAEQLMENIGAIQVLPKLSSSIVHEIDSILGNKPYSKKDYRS
Chain of Alpha-2C adrenergic receptor (Homo sapiens) (P18825 whole entry, looked up): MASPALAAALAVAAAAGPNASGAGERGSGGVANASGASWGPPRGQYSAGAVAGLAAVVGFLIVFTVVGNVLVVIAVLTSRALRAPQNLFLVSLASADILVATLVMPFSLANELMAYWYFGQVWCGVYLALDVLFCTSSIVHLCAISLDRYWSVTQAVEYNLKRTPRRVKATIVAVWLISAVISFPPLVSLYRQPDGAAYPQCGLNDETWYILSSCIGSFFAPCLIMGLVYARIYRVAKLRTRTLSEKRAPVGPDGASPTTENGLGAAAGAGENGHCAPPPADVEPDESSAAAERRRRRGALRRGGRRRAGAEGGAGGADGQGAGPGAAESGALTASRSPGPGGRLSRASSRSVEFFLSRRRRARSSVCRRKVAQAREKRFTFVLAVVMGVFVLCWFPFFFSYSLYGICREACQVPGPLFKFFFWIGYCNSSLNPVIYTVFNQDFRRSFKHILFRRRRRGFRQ

For orientation: inhibition means the drop in the measured response relative to a control, in per cent. Regarding `CCOC(=O)N1CCN(C(=O)c2ccc(CS(=O)(=O)c3c(Cl)cccc3Cl)o2)CC1`, the cell count in assay [1] is 512. Further, the inhibition in assay [1] was -5% (inactive); in assay [3] it was -97.8% (inactive); in assay [7], -2.6% (inactive); in assay [8], 21.2% (inactive). Further, the inhibition of aggregation in assay [2] is 2.1% (inactive). Also, the nuclei count worked out at 102% in assay [2] and 116% in assay [3]. The fluorescence slope in assay [4] is -0.419 (inactive). The NADPH fluorescence slope in assay [5] was -6.8e-05 (inactive). Also, the slope in assay [6] is 0.00631 (inactive).
For `COCCCn1c(SCC(=O)Nc2cccc(C)n2)nnc1-c1ccco1`, the cell count in assay [1] is 601. The inhibition in assay [1] was -10.2% (inactive); in assay [3] it was 73.4% (inactive); in assay [7], 18.6% (inactive); in assay [8], 16.6% (inactive). Further, in assay [2], the inhibition of aggregation is 21.7% (inactive). For the same molecule, the figures for the nuclei count in assay [2] and in assay [3] were 85.3% and 64.2%, respectively. In addition, the fluorescence slope in assay [4] is -0.612 (inactive). Moreover, the NADPH fluorescence slope in assay [5] is -2.9e-05 (inactive). Besides, the slope in assay [6] was 0.00331 (inactive).
Consider `COc1cc(S(=O)(=O)n2nnc3ccccc32)c(OC)cc1Cl`, for which, in assay [1], the cell count amounted to 629. For the same molecule, the inhibition is -3.3% (inactive) in assay [1], -51.9% (inactive) in assay [3], 13.5% (inactive) in assay [7] and -7.7% (inactive) in assay [8]. In addition, the inhibition of aggregation in assay [2] was -68.5% (inactive). The nuclei count in assay [2] stood at 93%; in assay [3], 122%. The fluorescence slope in assay [4] is -0.382 (inactive). Besides, the NADPH fluorescence slope in assay [5] was 3.8e-05 (inactive). Further, the slope in assay [6] was 0.00868 (inactive).
As to `O=C(Cn1cnc2c(nnn2-c2ccc(F)cc2)c1=O)N1CCCc2ccccc21`, the cell count in assay [1] amounted to 654. Besides, the inhibition was 0.4% (inactive) in assay [1], 1.5% (inactive) in assay [3], 14% (inactive) in assay [7] and 12.1% (inactive) in assay [8]. In addition, the inhibition of aggregation in assay [2] is -21.9% (inactive). Besides, the nuclei count in assay [2] is 130%; in assay [3], 102%. Moreover, in assay [4], the fluorescence slope was -0.523 (inactive). The NADPH fluorescence slope in assay [5] is -1.6e-06 (inactive). The slope in assay [6] was 0.00588 (inactive).
Turning to `CCCOc1ccc(N2CC(C(=O)Nc3ccc4c(c3)OCO4)CC2=O)cc1` (centres undefined), the cell count in assay [1] was found to be 520. The inhibition in assay [1] is -5% (inactive); in assay [3] it was -12.8% (inactive); in assay [7], 3.94% (inactive); in assay [8] it was 6.03% (inactive). For the same molecule, in assay [2], the inhibition of aggregation was 14.9% (inactive). In addition, the nuclei count in assay [2] is 81%; in assay [3], 81.9%. The fluorescence slope in assay [4] was -0.444 (inactive). Besides, in assay [5], the NADPH fluorescence slope is -2.5e-06 (inactive). Also, the slope in assay [6] is 0.00561 (inactive).
With `CCOC(=O)CSc1nnc(Cn2nnc(-c3ccccc3)n2)n1CC`, the cell count in assay [1] amounted to 415. For the same molecule, the inhibition in assay [1] is -0.8% (inactive); in assay [3], -34.4% (inactive); in assay [7], 15.9% (inactive); in assay [8], 21.4% (inactive). The inhibition of aggregation in assay [2] was 5.4% (inactive). Moreover, the nuclei count in assay [2] was 109%; in assay [3] it was 164%. For the same molecule, in assay [4], the fluorescence slope was -0.402 (inactive). The NADPH fluorescence slope in assay [5] was 2.4e-05 (inactive). Further, the slope in assay [6] is 0.006 (inactive).
Take `CCOC(=O)N1CCN(CC(O)COc2ccccc2C(C)CC)CC1` (centres undefined): in assay [1], the cell count was determined as 631. The inhibition was -12.4% (inactive) in assay [1], -35.9% (inactive) in assay [3], 10.8% (inactive) in assay [7] and 35.4% (inactive) in assay [8]. In addition, the inhibition of aggregation in assay [2] is 0.6% (inactive). The figures for the nuclei count in assay [2] and in assay [3] were 100% and 122%, respectively. Moreover, the fluorescence slope in assay [4] was -0.612 (inactive). Besides, the NADPH fluorescence slope in assay [5] was -1.6e-05 (inactive). The slope in assay [6] was 0.00663 (inactive).
Consider `CCn1c(=O)cc(OCC(=O)NC2CCCCC2)c2ccccc21`, for which the cell count in assay [1] was 336. Moreover, the inhibition in assay [1] was 22.2% (inactive); in assay [3], -15.3% (inactive); in assay [7] it was 1.11% (inactive); in assay [8], 23.9% (inactive). The inhibition of aggregation in assay [2] was -2.9% (inactive). Besides, the values for the nuclei count in assay [2] and in assay [3] were 110% and 113%, respectively. Moreover, in assay [4], the fluorescence slope was -0.263 (inactive). Also, the NADPH fluorescence slope in assay [5] is 1.1e-05 (inactive). Further, in assay [6], the slope is 0.00609 (inactive).
As for `COc1cc2c(cc1OC)-c1cc(Nc3ccc4c(c3)OCCO4)nc(=O)n1CC2`, the cell count in assay [1] is 649. Moreover, the inhibition in assay [1] was -6.9% (inactive); in assay [3], 5.7% (inactive); in assay [7] it was 41.3% (inactive); in assay [8], 44.1% (inactive). For the same molecule, the inhibition of aggregation in assay [2] is 0.9% (inactive). For the same molecule, the nuclei count in assay [2] was 104%; in assay [3], 128%. Also, the fluorescence slope in assay [4] was -0.41 (inactive). Moreover, the NADPH fluorescence slope in assay [5] was -5.2e-06 (inactive). Also, the slope in assay [6] was 0.00445 (inactive).
As to `COc1cccc(-c2cc(C(=O)N3CCc4ccccc4C3)no2)c1`, the cell count in assay [1] is 550. For the same molecule, the inhibition is -17% (inactive) in assay [1], 18.5% (inactive) in assay [3], -3.65% (inactive) in assay [7] and 13.4% (inactive) in assay [8]. Besides, the inhibition of aggregation in assay [2] is 1% (inactive). Moreover, the nuclei count was 111% in assay [2] and 99.8% in assay [3]. Also, the fluorescence slope in assay [4] is -0.445 (inactive). In addition, the NADPH fluorescence slope in assay [5] is 7.7e-06 (inactive). For the same molecule, in assay [6], the slope was 0.0069 (inactive).
`CS(=O)(=O)N(Cc1ccco1)CC(O)Cn1c2ccccc2c2ccccc21` (centres undefined): the cell count in assay [1] worked out at 314. Further, the inhibition in assay [1] is 3.3% (inactive); in assay [3], -16.4% (inactive); in assay [7] it was 13.7% (inactive); in assay [8] it was 35.1% (inactive). For the same molecule, the inhibition of aggregation in assay [2] is 3.9% (inactive). Also, the figures for the nuclei count in assay [2] and in assay [3] were 103% and 97.9%, respectively. The fluorescence slope in assay [4] was -0.388 (inactive). The NADPH fluorescence slope in assay [5] was 1.5e-05 (inactive). In addition, the slope in assay [6] is 0.00353 (inactive).
As to `CCCCOCP(=O)(CCCC)COCCCC`, the cell count in assay [1] was determined as 369. For the same molecule, the inhibition was 0% (inactive) in assay [1], -35.3% (inactive) in assay [3], 11.3% (inactive) in assay [7] and 22% (inactive) in assay [8]. Also, the inhibition of aggregation in assay [2] is 8.7% (inactive). The nuclei count in assay [2] was determined as 88.5%; in assay [3], 100%. For the same molecule, the fluorescence slope in assay [4] was -0.459 (inactive). Also, the NADPH fluorescence slope in assay [5] is -8.4e-05 (inactive). Also, the slope in assay [6] was 0.00748 (inactive).
As to `O=C(Nc1ncc(Br)s1)C1CCCN1S(=O)(=O)c1cccc2cccnc12` (centres undefined), the cell count in assay [1] stood at 674. Also, the inhibition in assay [1] was 0.6% (inactive); in assay [3], -12.1% (inactive); in assay [7], 4.87% (inactive); in assay [8], 36.5% (inactive). Further, the inhibition of aggregation in assay [2] was 39.7% (inactive). The nuclei count in assay [2] was 88.6%; in assay [3] it was 105%. Besides, the fluorescence slope in assay [4] is -0.583 (inactive). Moreover, the NADPH fluorescence slope in assay [5] was -2.2e-05 (inactive). For the same molecule, the slope in assay [6] was 0.00689 (inactive).
For `COc1ccc2c(CC(=O)Nc3nnc(C4CC4)s3)coc2c1`, the cell count in assay [1] was found to be 286. In addition, the inhibition in assay [1] is -15.7% (inactive); in assay [3], -13.2% (inactive); in assay [7] it was 9.99% (inactive); in assay [8], 14.7% (inactive). In assay [2], the inhibition of aggregation is 7.5% (inactive). Besides, the nuclei count in assay [2] was 105%; in assay [3] it was 111%. Also, the fluorescence slope in assay [4] is -0.482 (inactive). In assay [5], the NADPH fluorescence slope is -0.000211 (inactive). In assay [6], the slope is 0.00533 (inactive).
